Laboratory results taken from PubChem BioAssay AID2429 (National Center for Advancing Translational Sciences (NCATS), 2010).
The list shows a part of the results. Active and inactive are the calls of the source. The call rests on the fitted dose curve.

Biological target: 15-hydroxyprostaglandin dehydrogenase [NAD(+)] (Homo sapiens) (UniProt P15428)
Test: Confirmation qHTS Assay for Inhibitors of HPGD (15-Hydroxyprostaglandin Dehydrogenase)
Conditions: recombinant HPGD, NADH fluorescence, PGE2 substrate
From the text: Assay Overview: Human 15-Hydroxyprostaglandin dehydrogenase (HPGD) catalyzes the inactivation of prostaglandin E2, and plays a major role in cancer biology by antagonizing the oncogenic potential of cyclooxygenase type 2 (COX2). Assays are available, based on absorbance/fluorescence increase of NADH with the substrate 15-OH prostaglandin E2. Inhibition of HPGD activity was screened by utilizing prostaglandin as an electron donor and NAD+ as an electron acceptor/cofactor. An increase in the fluorescence intensity due to conversion of NAD+ to NADH was used to measure the enzyme activity. This assay is a confirmation screen of primary qHTS protocol (See AID 894). References 1. Myung SJ, Rerko RM, Yan M, Platzer P, Guda K, Dotson A, Lawrence E, Dannenberg AJ, Lovgren AK, Luo G, Pretlow TP, Newman RA, Willis J, Dawson D, Markowitz SD. 15-Hydroxyprostaglandin dehydrogenase is an in vivo suppressor of colon tumorigenesis. Proc Natl Acad Sci U S A. 2006 Aug 8;103(32):12098-102. 2. Yan M, Rerko RM, Platzer P, Dawson D, Willis J, Tong M, Lawrence E, Lutterbaugh J, Lu S, Willson JK, Luo G, Hensold J, Tai HH, Wilson K, Markowitz SD. 15-Hydroxyprostaglandin dehydrogenase, a COX-2 oncogene antagonist, is a TGF-beta-induced suppressor of human gastrointestinal cancers. Proc Natl Acad Sci U S A. 2004 Dec 14;101(50):17468-73. 3. Yang L, Amann JM, Kikuchi T, Porta R, Guix M, Gonzalez A, Park KH, Billheimer D, Arteaga CL, Tai HH, Dubois R, Carbone DP, Johnson DH. Inhibition of Epidermal Growth Factor Receptor Signaling Elevates 15-Hydroxyprostaglandin Dehydrogenase in Non-Small-Cell Lung Cancer. Cancer Res. 2007 Jun 15;67(12):5587-5593. NIH Chemical Genomics Center [NCGC] Structural Genomics Consortium [SGC]
Buffer: 50 mM Tris-HCl, 0.01% Tween 20, pH 8. Enzyme Buffer: 50 mM Tris-HCl, 0.5 mM NAD+ and 0.01% Tween 20, pH 8. Reagents/Controls: Buffer in columns 3 and 4 as negative control (no enzyme). Substrate/cofactor solution: 1 mM NAD+ and 30 uM prostaglandin (Sigma, prostaglandin E2, # P5640) final concentrations dispensed throughout the plate. Enzyme: 20 nM HPGD final concentration in columns 1, 2, 5-48. Column 1 and 2 is neutral (100% activity). A titration of control inhibitor GW5074 (G6416 Sigma-Aldrich, St. Louis, MO) top concentration 10 mM in DMSO, then 1:2 dilution for a total of 16 concentrations in duplicate) was pin-transferred into column 2. Assay Steps: Three uL of enzyme were dispensed to 1536-well Greiner black solid bottom plates. Compounds and control inhibitor (23 nL) were transferred via Kalypsys PinTool. The plates were incubated for 15 min at room temperature, and then 1 uL of substrate/cofactor solution was added to start the reaction. The plates were immediately transferred to and read 5 times every 30 seconds on ViewLux High-throughput CCD imager (Perkin-Elmer) using 360 nm excitation and 450 nm emission fluorescence protocol. The fluorescence intensity difference between the last and the first time points was used to compute reaction progress.

15-hydroxyprostaglandin dehydrogenase [NAD(+)] (Homo sapiens), sequence (P15428 whole entry, looked up): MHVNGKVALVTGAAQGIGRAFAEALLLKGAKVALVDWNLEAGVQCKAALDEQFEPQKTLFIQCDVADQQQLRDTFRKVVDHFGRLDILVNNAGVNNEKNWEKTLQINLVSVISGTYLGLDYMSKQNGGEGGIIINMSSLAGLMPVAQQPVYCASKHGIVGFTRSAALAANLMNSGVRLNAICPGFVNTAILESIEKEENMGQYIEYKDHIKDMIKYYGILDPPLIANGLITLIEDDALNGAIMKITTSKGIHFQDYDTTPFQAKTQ

Row | SMILES | Potency
1 | CC1CCN(C(=O)c2ccc(CSc3ccc(Cl)cc3)cc2)CC1 | 0.631 µM (active)
2 | CN(c1ccc(C(=O)N2CCc3ccccc3C2)cc1)S(C)(=O)=O | 14.1 µM (active)
3 | Cc1ccnc(-n2sc3ccccc3c2=O)n1 | 3.16 µM (active)
4 | O=C(c1ccc(CSc2ccccc2)cc1)N1CCCCCC1 | 0.224 µM (active)
5 | CC1CCN(C(=O)c2cc3nc(C4CC4)cc(C(F)(F)F)n3n2)CC1 | 3.98 µM (active)
